According to PubChem BioAssay (Tox21):
Several values for one entry are separate records, joined by “and”; a condition that tells them apart may be missing. Equal values may be shown once. Some compounds were tested as several samples or in several runs, with calls that do not always agree. Activity calls are given as the source filed them. Unless noted, the call rests on the fitted dose curve; in most records, active means well fitted curve in the direction sought with a large enough effect in the repeat runs; inconclusive means weak or mixed curves; inactive means no such curve, though single readings can be large; an effect the other way counts as inactive or inconclusive.

Legend:
[1] = qHTS assay for identifying genotoxic compounds that show differential cytotoxicity against isogenic chicken DT40 cell lines with known DNA damage response pathways - wild type cell line (AID 743012); further: nearly all actives have a fitted effect of over 60% in size; further: potency means the concentration at half of the fitted maximal effect
Method in brief: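 CellTiter-Glo luminescence readout of viability in wild type DT40 cells after 40 h compound exposure at 37 C/5% CO2; 300 cells/well; reagent incubated 30 min at room temperature before reading.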

[2] = qHTS assay for identifying genotoxic compounds that show differential cytotoxicity against isogenic chicken DT40 cell lines with known DNA damage response pathways - Rev3 mutant cell line (AID 743014); further: nearly all actives have a fitted effect of over 55% in size; further: potency means the concentration at half of the fitted maximal effect
[3] = qHTS assay for identifying genotoxic compounds that show differential cytotoxicity against isogenic chicken DT40 cell lines with known DNA damage response pathways - Rad54/Ku70 mutant cell line (AID 743015); further: nearly all actives have a fitted effect of over 60% in size; further: potency means the concentration at half of the fitted maximal effect
[4] = qHTS assay to identify small molecule antagonists of the androgen receptor (AR) signaling pathway - cell viability counter screen (AID 743033; further: nearly all actives have a fitted effect of over 45% in size)
[5] = biological target: Androgen receptor (Homo sapiens) (UniProt P10275); test: qHTS assay to identify small molecule antagonists of the androgen receptor (AR) signaling pathway (AID 743035; active means well fitted inhibition curve with a large enough effect in the signal ratio in the repeat runs, not every such curve was filed as active; inconclusive means weak or mixed curves, or effect the other way; inactive means no such curve, though single readings can be large or run the other way; the % refers to the signal ratio)
Sequence of Androgen receptor (Homo sapiens) (P10275 whole entry, looked up): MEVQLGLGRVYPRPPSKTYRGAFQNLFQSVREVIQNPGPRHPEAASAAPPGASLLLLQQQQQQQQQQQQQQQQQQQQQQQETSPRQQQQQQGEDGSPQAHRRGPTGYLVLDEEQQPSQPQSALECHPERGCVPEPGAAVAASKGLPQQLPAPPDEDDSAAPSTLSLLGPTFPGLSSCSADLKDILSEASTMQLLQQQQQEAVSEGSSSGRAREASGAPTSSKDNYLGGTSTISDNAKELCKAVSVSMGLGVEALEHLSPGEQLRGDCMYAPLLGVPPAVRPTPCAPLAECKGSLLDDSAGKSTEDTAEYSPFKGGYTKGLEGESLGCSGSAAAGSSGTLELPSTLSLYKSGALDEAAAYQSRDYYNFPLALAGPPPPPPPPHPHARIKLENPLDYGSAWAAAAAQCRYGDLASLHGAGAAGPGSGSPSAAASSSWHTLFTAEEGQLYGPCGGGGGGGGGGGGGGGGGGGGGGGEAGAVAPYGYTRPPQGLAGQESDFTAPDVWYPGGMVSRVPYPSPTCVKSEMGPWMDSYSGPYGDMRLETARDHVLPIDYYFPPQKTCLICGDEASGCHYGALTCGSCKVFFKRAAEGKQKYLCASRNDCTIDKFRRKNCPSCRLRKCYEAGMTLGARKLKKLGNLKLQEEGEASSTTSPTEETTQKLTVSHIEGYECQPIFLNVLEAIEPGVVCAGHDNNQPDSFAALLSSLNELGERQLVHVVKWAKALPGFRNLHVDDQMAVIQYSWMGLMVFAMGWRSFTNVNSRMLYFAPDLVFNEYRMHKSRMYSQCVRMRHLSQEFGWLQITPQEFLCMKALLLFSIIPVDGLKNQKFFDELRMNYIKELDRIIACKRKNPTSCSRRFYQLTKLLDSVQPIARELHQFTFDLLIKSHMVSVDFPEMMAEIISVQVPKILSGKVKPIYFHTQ
Method in brief: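 AR-bla HEK293 reporter cells; 4 h settle at 37C/5% CO2; compound + R1881 agonist, 16 h at 37C; LiveBLAzer B/G FRET substrate 2 h RT; fluorescence intensity read. qHTS format.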

[6] = biological target: Androgen receptor (Homo sapiens) (UniProt P10275); test: qHTS assay to identify small molecule agonists of the androgen receptor (AR) signaling pathway (AID 743036; active means well fitted activation curve with a large enough effect in the signal ratio in the repeat runs, with a control signal flat, not every such curve was filed as active; inconclusive means weak or mixed curves, or effect the other way; inactive means no such curve, though single readings can be large or run the other way; the % refers to the signal ratio)
Method in brief: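 Activation was read as beta-lactamase FRET signal from LiveBLAzer B/G substrate, added for 2 h at room temperature. Before that, GeneBLAzer AR-UAS-bla GripTite (HEK293) cells had 16 h compound exposure at 37C.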

[7] = biological target: Androgen receptor (Homo sapiens) (UniProt P10275); test: qHTS assay to identify small molecule agonists of the androgen receptor (AR) signaling pathway using the MDA cell line (AID 743040; further: nearly all actives have a fitted effect of over 20% in size); details: MDA-kb2 AR-luc cells, MMTV luciferase, 16 h, stronger effect = higher value
Method in brief: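 Stable MMTV-luciferase reporter in MDA-kb2 cells; note the promoter carries GR as well as AR response elements. 16 h compound treatment, 37C, 0% CO2; ONE-Glo luminescence endpoint.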

[8] = qHTS assay to identify small molecule antagonists of the androgen receptor (AR) signaling pathway using the MDA cell line - cell viability counter screen (AID 743041; further: nearly all actives have a fitted effect of over 45% in size)
Method in brief: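 Using the breast carcinoma line MDA-kb2 AR-luc, test chemicals were co-incubated with R1881 for 16 h; CellTiter-Fluor reagent, added at 15.5 h, provided a fluorescence measure of live cells.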

[9] = biological target: Androgen receptor (Homo sapiens) (UniProt P10275); test: qHTS assay to identify small molecule antagonists of the androgen receptor (AR) signaling pathway using the MDA cell line (AID 743042; further: nearly all actives have a fitted effect of over 55% in size; further: potency means the concentration at half of the fitted maximal effect)
Method in brief: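 Antagonist mode: compounds plus R1881 agonist added to MDA-kb2 AR-luc cells, incubated 16 h at 37C. Luciferase reporter luminescence quantified, with multiplexed CellTiter-Fluor readout for cell viability.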

[10] = qHTS assay to identify small molecule antagonists of the thyroid receptor (TR) signaling pathway - cell viability counter screen (AID 743064); further: nearly all actives have a fitted effect of over 50% in size; further: potency means the concentration at half of the fitted maximal effect
Method in brief: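 In-well cytotoxicity read by CellTiter-Fluor (30 min, 37 C) following 23.5 h exposure of GH3 cells bearing a TRE-luciferase sensor. Compounds were added alongside 1 nM (final) T3 to drive TR transactivation.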

[11] = qHTS assay to identify small molecule antagonists of the thyroid receptor (TR) signaling pathway (AID 743065); further: nearly all actives have a fitted effect of over 55% in size; further: potency means the concentration at half of the fitted maximal effect
Method in brief: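 Antagonism measured as loss of luciferase signal in GH3 cells stably carrying a TRE-luciferase reporter, co-treated with compound and T3 (1 nM final) for 23.5 h at 37 C. Viability was read in the same well by CellTiter-Fluor.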

[12] = tested on: thyroid hormone receptor (rat, GH3 cells); test: qHTS assay to identify small molecule agonists of the thyroid receptor (TR) signaling pathway (AID 743066; calls by dose curve)
[13] = qHTS assay to identify small molecule antagonists of the estrogen receptor alpha (ER-alpha) signaling pathway - cell viability counter screen (AID 743074; calls by dose curve; further: nearly all actives have a fitted effect of over 45% in size)
[14] = qHTS assay to identify small molecule antagonists of the estrogen receptor alpha (ER-alpha) signaling pathway using the BG1 cell line - cell viability counter screen (AID 743081);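 further: compound given together with 17beta-estradiol as the ER stimulus; nearly all actives have a fitted effect of over 45% in size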
Aromatase (Homo sapiens) = Aromatase (Homo sapiens) (UniProt P11511); test: qHTS assay to identify aromatase inhibitors (AID 743083); further: nearly all actives have a fitted effect of over 55% in size; further: potency means the concentration at half of the fitted maximal effect
Sequence of Aromatase (Homo sapiens) (P11511 whole entry, looked up): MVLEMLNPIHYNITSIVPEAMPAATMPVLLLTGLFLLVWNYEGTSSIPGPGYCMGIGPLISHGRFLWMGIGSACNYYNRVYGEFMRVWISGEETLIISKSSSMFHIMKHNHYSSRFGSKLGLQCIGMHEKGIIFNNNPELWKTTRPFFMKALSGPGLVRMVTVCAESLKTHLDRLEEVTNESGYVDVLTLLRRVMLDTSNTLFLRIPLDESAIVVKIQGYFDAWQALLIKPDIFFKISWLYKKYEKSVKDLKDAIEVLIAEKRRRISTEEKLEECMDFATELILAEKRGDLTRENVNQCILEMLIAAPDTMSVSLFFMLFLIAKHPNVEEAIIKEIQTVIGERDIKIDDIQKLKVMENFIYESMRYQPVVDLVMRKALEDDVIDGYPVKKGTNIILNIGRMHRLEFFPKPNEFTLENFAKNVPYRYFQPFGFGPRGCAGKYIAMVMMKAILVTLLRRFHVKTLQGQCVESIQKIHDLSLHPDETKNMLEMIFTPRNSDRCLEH

[15] = qHTS assay to identify small molecule antagonists of the glucocorticoid receptor (GR) signaling pathway - cell viability counter screen (AID 720693); further: nearly all actives have a fitted effect of over 55% in size
[16] = biological target: Estrogen receptor (Homo sapiens) (UniProt P03372); test: qHTS assay to identify small molecule antagonists of the estrogen receptor alpha (ER-alpha) signaling pathway (AID 743069; active means well fitted curve in the direction sought with a large enough effect in the signal ratio in the repeat runs, not every such curve was filed as active; inconclusive means weak or mixed curves, or effect the other way; inactive means no such curve, though single readings can be large or run the other way; the % refers to the signal ratio; further: potency means the concentration at half of the fitted maximal effect)
Sequence of Estrogen receptor (Homo sapiens) (P03372 whole entry, looked up): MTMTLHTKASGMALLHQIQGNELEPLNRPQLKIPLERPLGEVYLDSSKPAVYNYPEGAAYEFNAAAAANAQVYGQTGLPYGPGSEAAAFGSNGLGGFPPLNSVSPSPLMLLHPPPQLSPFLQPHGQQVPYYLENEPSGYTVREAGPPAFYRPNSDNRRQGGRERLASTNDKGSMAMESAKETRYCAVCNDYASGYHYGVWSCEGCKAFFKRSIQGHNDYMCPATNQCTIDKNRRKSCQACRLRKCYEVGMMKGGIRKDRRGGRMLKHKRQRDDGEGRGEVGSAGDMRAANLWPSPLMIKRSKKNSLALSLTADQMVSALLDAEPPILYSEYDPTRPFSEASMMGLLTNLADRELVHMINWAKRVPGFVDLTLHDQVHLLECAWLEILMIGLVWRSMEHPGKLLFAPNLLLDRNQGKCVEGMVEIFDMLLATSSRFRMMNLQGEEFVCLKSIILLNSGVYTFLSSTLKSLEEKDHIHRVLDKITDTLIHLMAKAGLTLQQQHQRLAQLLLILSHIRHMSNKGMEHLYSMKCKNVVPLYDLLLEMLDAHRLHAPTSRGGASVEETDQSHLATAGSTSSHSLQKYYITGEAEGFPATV
Method in brief: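 Fluorescence intensity from a beta-lactamase FRET substrate served as the read-out. Cells: HEK293 with stably integrated ER-alpha-UAS-bla reporter. Agonist 17beta-estradiol was co-added with compounds; incubation 18 hr at 37C, substrate 2 hr at room temperature.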

[17] = biological target: Estrogen receptor (Homo sapiens) (UniProt P03372); test: qHTS assay to identify small molecule agonists of the estrogen receptor alpha (ER-alpha) signaling pathway (AID 743075; calls by dose curve)
[18] = biological target: Estrogen receptor (Homo sapiens) (UniProt P03372); test: qHTS assay to identify small molecule agonists of the estrogen receptor alpha (ER-alpha) signaling pathway using the BG1 cell line (AID 743079); further: nearly all actives have a fitted effect of over 20% in size
[19] = qHTS assay to identify small molecule antagonists of the estrogen receptor alpha (ER-alpha) signaling pathway using the BG1 cell line (AID 743080; calls by dose curve;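 further: BG1 cells stimulated with 17beta-estradiol alongside compound; nearly all actives have a fitted effect of over 25% in size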; further: potency means the concentration at half of the fitted maximal effect)
Method in brief: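 Endogenous full-length ER-alpha in BG1-Luc-4E2 cells drives a stably integrated 4×ERE luciferase gene; compounds were tested against 17beta-estradiol over 21.5 h, with luminescence and multiplexed viability fluorescence recorded.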

[20] = activity change: at 70.3 µM (top of the series)
On the % scale 0 is the no-effect control and ±100 the full control effect.

O=C(O)CC[N+](=O)[O-]
70.8 µM (active) and inactive: Potency [1]
inactive: Potency [2] | Potency [3] | Potency [4] | Potency [5] | Potency [6] | Potency [7, 20] | Potency [8] | Potency [9] | Potency [10] | Potency [11] | Potency [12] | Potency [13] | Potency [14] | Potency (Aromatase (Homo sapiens))

CCC(CC)Nc1c([N+](=O)[O-])cc(C)c(C)c1[N+](=O)[O-]
inactive: Potency [15] | Potency [2] | Potency [4] | Potency [8] | Potency [12] | Potency [13] | Potency [14]

O=P(O)(O)CCCl
inactive: Potency [15] | Potency [1] | Potency [2] | Potency [4] | Potency [8] | Potency [11] | Potency [12] | Potency [16] | Potency [13] | Potency [17] | Potency [18] | Potency [19] | Potency [14] | Potency (Aromatase (Homo sapiens))

CC(C)(C)c1ccccc1O
inactive: Potency [15] | Potency [3] | Potency [4] | Potency [8] | Potency [10] | Potency [11] | Potency [12] | Potency [13] | Potency [14] | Potency (Aromatase (Homo sapiens))
active: Potency [2] 61.1 µM

CCOc1cc(Oc2ccc(C(F)(F)F)cc2Cl)ccc1[N+](=O)[O-]
active: Potency [1] 54.5 µM | Potency [19] 31 µM
inactive: Potency [15] | Potency [2] | Potency [4] | Potency [8] | Potency [12] | Potency [16] | Potency [13] | Potency [17] | Potency [14] | Potency (Aromatase (Homo sapiens))

N#Cc1cc(Br)c(O)c(Br)c1
inactive: Potency [15] | activity change ([7]; at 70.3 µM (top of the series)) -3.58% | Potency [8] | Potency [12] | Potency [16] | Potency [13] | Potency [17] | Potency [14] | Potency (Aromatase (Homo sapiens))
active: activity change [7, 20] -6.84% | Potency [9] 61.1 µM | Potency [11] 68.5 µM | Potency [19] 68.5 µM and 52.5 µM

CC(C)=CC1C(C(=O)OCc2coc(Cc3ccccc3)c2)C1(C)C (stereo not given)
inactive and 54.4 µM (active): Potency [2]
inactive: Potency [15] | Potency [4] | Potency [8] | Potency [12] | Potency [16] | Potency [13] | Potency [17] | Potency [18] | Potency [19] | Potency [14] | Potency (Aromatase (Homo sapiens))
inactive and 38.5 µM (active): Potency [1]

CCOCN(C(=O)CCl)c1c(C)cccc1CC
active: Potency [1] 51.4 µM and 17.2 µM | Potency [2] 7.27 µM and 6.11 µM | Potency [3] 20.5 µM and 7.7 µM | Potency [11] 64.8 µM and 61.1 µM | Potency [16] 24.5 µM [inconclusive] | Potency (Aromatase (Homo sapiens)) 28.9 µM and 54.5 µM
inactive: Potency [4] | Potency [8] | Potency [10] | Potency [12] | Potency [13] | Potency [17] | Potency [18] | Potency [19] | Potency [14]

Cc1ccc(N)c(N)c1
inactive: Potency [15] | Potency [4] | Potency [8] | Potency [12] | Potency [13] | Potency [14]
active: Potency [1] 54.6 µM and 17.2 µM | Potency [2] 30.7 µM and 21.7 µM | Potency [10] 13.7 µM and 24.3 µM | Potency [11] 12.2 µM and 19.3 µM
